HIF-2a block: HIF-2a reporter inhibitors, primary screen, luminescence, 786-0 RCC cells | inhibition, % at 18.8 µM | 786-0 RCC cells HIF-2a reporter, luciferase luminescence, overnight | 360,000 tested, 0.72% active;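 active = inhibition of the luminescence signal of 40% or more relative to plate controls, in a single-dose primary screen at 18.75 µM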
LMP1 NFkB inh: EBV LMP1-driven NF-kappaB luciferase reporter inhibitors, primary screen, cell-based, luminescence, single point | LMP1-induced NF-kappaB luciferase reporter cells | 350,000 tested, 0.69% active | AID 504558, 2011 | inhibition, % at 12.5 µM; in the data active = inhibition above about 41%
KKLEB cytotox: cytotoxicity in KKLEB CF airway cells, primary screen, cytotoxicity control for CF NF-kB inhibitor project, cell-based, uHTS, fluorescence assay plates; 360,000 tested, 0.36% active; KKLEB CF airway cells viability, ATPlite luminescence, overnight; hits give low values; cells stimulated with P. aeruginosa culture filtrate; AID 602141, 2011; activity change (cytotoxicity), % at 5 µM;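 active = corrected activity change at or below -50% at 5 µM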
Shn3 inh set2: reduction of Shn3 3'UTR firefly luciferase signal, primary screen, Schnurri-3 inhibitor project, cell-based, Clone20 osteoblasts, set 2. Clone20 osteoblast Shn3 3'UTR firefly luciferase, 24 h. inhibition, % at 12.5 µM. 360,000 tested, 0.52% active. AID 588674, 2011;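 active = mean inhibition of at least 75% with every replicate also reaching 75%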
CF NFkB block: inhibitors of PAF-induced NF-kB signaling, primary screen, cell-based, GFP fluorescence, uHTS | KKLEB NF-kB-GFP reporter, GFP fluorescence overnight | 360,000 tested, 0.86% active | inhibition, % at 5 µM;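 active = at least 50% inhibition at 5 µM, scaled per plate between neutral and stimulator controls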;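 note: PAF is a Pseudomonas aeruginosa culture filtrate used as stimulus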
Peg3 promoter: Peg3 promoter-driven luciferase inhibitors, primary screen, cell-based, HeLa, luciferase luminescence. inhibition, % at 20 µM. 360,000 tested, 1.7% active. HeLa PEG-Prom luciferase reporter, overnight;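 active = inhibition of at least 50% at 20 µM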
CF NFkB conf: inhibitors of PAF-induced NF-kB signaling, retest, confirmation, cell-based, GFP fluorescence, single concentration | shares compounds with CF NFkB block | KKLEB CF airway cells, overnight | inhibition, % at 5 µM | 1,300 tested, 64% active | AID 602472, 2012; in the data active = inhibition above about 40%;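 note: stimulus PAF is a Pseudomonas aeruginosa filtrate and not platelet activating factor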
Numbers stand for hits; . = inactive; / = no result shown. Hits are enriched below; roughly 2.9% of the tested compounds scored in any of these assays.

SMILES	HIF-2a block	LMP1 NFkB inh	KKLEB cytotox	Shn3 inh set2	CF NFkB block	Peg3 promoter	CF NFkB conf
CN(C(=O)c1ccc(NC(=O)Cc2ccc(NC(=O)C3CCCN(C(=O)C4CCC4)C3)cc2)cc1)C1CC1 (stereo unspecified)	.	.	.	.	.	.	/
O=C(c1cncc(Br)c1)N1CCc2ccccc2C1	.	.	.	.	51	.	56
O=C(c1c[nH]c2ccccc12)C(Cl)c1ccccc1 (stereo unspecified)	.	.	.	.	63	.	42
CC(C)Oc1ccc(C(=O)Nc2c3c(nn2C(C)(C)C)CS(=O)(=O)C3)cc1	.	.	.	.	.	.	/
CCCCCCc1nc2nc(Cl)c(Cl)nc2[nH]1	.	.	.	.	59.8	.	.
O=C(Nc1ccc(F)cc1)C1CCC(CNc2c(N3CCCCC3)c(=O)c2=O)CC1 (stereo unspecified)	.	.	.	.	.	.	/
OC(c1ccccc1)c1nc(-c2cncnc2)cs1 (stereo unspecified)	.	/	.	.	.	.	/
CS(=O)(=O)Nc1ccccc1C(=O)OCC(=O)NCc1cccs1	.	.	.	.	51	.	.
Nc1ncc(-c2ccccc2)c(-c2ccc(O)cc2O)n1	.	.	.	.	51	.	69
O=C1c2ccccc2C(Nc2cccnc2)N1Cc1ccccc1Cl (stereo unspecified)	.	.	.	.	.	.	/
COc1ccc(-c2cc(C(F)(F)F)nc(S(=O)(=O)CCCC(=O)Nc3cccnc3Cl)n2)cc1OC	.	.	.	96	93	106	88
O=S(=O)(O)c1cccc2c(N=Nc3ccc(O)c4ncccc34)cccc12	.	.	.	.	.	.	/
COc1ccc(OC)c(C(=O)N(C)C2CCCN(Cc3ccccc3F)C2)c1 (stereo unspecified)	.	.	.	.	.	.	/
Cc1ccc(CSc2nccc(-c3c(C)nc4ccccn34)n2)cc1	.	/	.	.	50	.	63
Cc1cccc(S(=O)(=O)c2c(N)n(/N=C/c3ccccc3)c3nc4ccccc4nc23)c1	.	.	.	.	.	.	/
CCN(C(=O)c1cc(S(=O)(=O)N2CCCCC2)c[nH]1)c1ccc(OC)cc1	.	.	.	.	50.4	.	45.8
COc1ccc(CCNC(=O)c2cccc([N+](=O)[O-])c2)cc1OC	.	.	.	.	62	.	.
CC(C)(C)NC(=O)C1CCN(S(=O)(=O)c2cccc(C(F)(F)F)c2)CC1	.	.	.	.	.	.	/
CC(C)n1c(SCc2ccccc2F)nc2c1c(=O)n(C)c(=O)n2C	.	.	.	.	57	.	58
O=S(=O)(c1cc(F)ccc1F)N1CCC2(CC1)OCCO2	.	.	.	.	.	.	/
O=C(CC12CC3CC(CC(C3)C1)C2)Nc1c(F)cccc1F	.	.	.	.	.	.	/
CN1CCN(S(=O)(=O)c2cccc(C(=O)NC3CCCC3)c2)CC1	.	.	.	.	.	.	/
COc1ccc(-c2cc3c(=O)n(CC(=O)NCc4ccc(C)cc4)ncn3n2)cc1	.	.	.	.	54.5	.	.
Cc1nc([N+](=O)[O-])c(Br)n1CC(=O)c1ccc(Br)cc1	.	.	.	.	53	.	.
COc1ccc(-c2csc(NC3OC(=O)c4c3ccc(OC)c4OC)n2)cc1OC (stereo unspecified)	.	.	.	/	77	60	87
SMILES	HIF-2a block	LMP1 NFkB inh	KKLEB cytotox	Shn3 inh set2	CF NFkB block	Peg3 promoter	CF NFkB conf
Cc1cc(=O)n2nc(N3CCCC(C(=O)NC4CCCCC4C)C3)sc2n1 (stereo unspecified)	.	.	.	.	.	.	/
Cc1ccc(C(=O)Nc2cccc(C(F)(F)F)c2)cc1NC(=O)c1ccno1	.	46	.	.	60	.	71
CN1CCN(c2ncnc3scc(-c4ccccc4Cl)c23)CC1	.	.	.	.	71	.	74
O=C(COC(=O)c1ccc2[nH]c3c(c2c1)CCCC3)Nc1ccccc1Cl	.	.	.	.	56	.	54
COc1ccc(-c2sc3ccccc3c2/C=C/c2ccncc2)cc1	.	.	.	.	.	.	/
N#CSCC(=O)c1cccc2ccccc12	.	.	.	.	55	.	54
O=C(Nc1ccc(Br)c2ccccc12)c1ccc2ccccc2c1O	.	.	.	.	53.6	.	72.7
C=CCn1cnc2c(c1=O)c1nc3ccccc3nc1n2/N=C/c1cc(OC)c(OC)c(OC)c1	.	.	.	.	51	.	117
CC1(C)O[C@@H]2C[C@H]3[C@@H]4C[C@H](F)C5=CC(=O)C=C[C@]5(C)[C@H]4[C@@H](O)C[C@]3(C)[C@]2(C(=O)CO)O1	.	.	.	.	67.9	.	.
O=C(N/N=C/c1ccccc1)c1[nH]c2ccc(Br)cc2c1-c1ccccc1	.	.	.	.	61	.	85
NS(=O)(=O)c1ccc(NC(=O)Nc2ccccc2)cc1	.	.	.	.	.	.	/
CC(=O)Nc1ccc(C(=O)NNC(=O)Cc2ccccc2)cc1	.	.	.	.	.	.	/
Oc1ccc(CCNc2ncnc3ccc(Cl)cc23)cc1	.	.	.	88.0	70.2	.	89.4
NC(=O)c1cc2ccc(O)cc2oc1=Nc1ccccc1	.	.	.	.	82	.	83
Cc1c(C(=O)NCc2ccccc2)oc2ccc(S(=O)(=O)N3CCC4(CC3)OCCO4)cc12	.	.	.	.	.	.	/
Cc1cc(Br)ccc1SCC(=O)OC/C(O)=C(\C#N)c1nc2ccccc2[nH]1	.	.	.	.	.	.	/
c1ccc(N2CCN(c3ncnc4sc5c(c34)CCC5)CC2)cc1	.	.	.	.	59	.	42
COc1cc2c(cc1OC)C1CCc3cc4c(cc3C1N=C2)OCO4 (stereo unspecified)	.	.	.	.	.	.	/
CCCCN1C(=O)C(=O)NC[C@@H]1CC1CCCCC1	.	/	/	/	/	/	/
Cc1cnc(C=O)c2cccc([N+](=O)[O-])c12	.	.	.	.	83	.	65
COc1cccc(/C=C2\SC(=O)N(CCC(=O)N3CCCCC3CCO)C2=O)c1 (stereo unspecified)	.	.	.	.	.	.	/
O=C1C=CC(=O)N1Cc1ccncc1	.	.	.	.	.	.	/
COC(=O)c1ccc(N2CCN(c3ccccc3)CC2)c(N)c1	.	.	.	.	.	.	/
C[C@H]1CN=C(Nc2ccccc2)N1CCC1CCCC1	.	.	.	.	.	.	/
O=S(=O)(Nc1ccc(Cl)cc1NS(=O)(=O)c1ccccc1)c1ccccc1	.	.	.	.	55	.	51
COc1ccc(Cc2nc3c([nH]2)c(=O)n(C)c(=O)n3C)cc1OC	.	.	.	.	.	.	/
